Among the data in PubChem BioAssay (NCI) are growth values, retold here.

What all share (test): NCI-60 one-dose screen, 48 h (100 = growth as untreated, 0 = no growth, -100 = all killed)
Test [1] deals with NCI-H226 lung. To be noted: 10 µM.
Test [2] has as its system HOP-62 NSCLC. As to conditions: 10 µM unless noted.
Test [3] relates to NCI-H460 lung. To be noted: 10 µM unless noted.
The subject of test [4] is A549/ATCC NSCLC. To be noted: 10 µM unless noted.
The test system of test [5] is 786-0 renal. As to conditions: 10 µM unless noted.
In test [6] the test system is COLO 205 colon. To be noted: 10 µM unless noted.
Test [7] concerns NCI-H522 lung. To be noted: 10 µM.
In test [8] the test system is HOP-92 NSCLC. As to conditions: 10 µM unless noted.
The subject of test [9] is NCI-H322M lung. To be noted: 10 µM unless noted.

SMILES strings stand for the structures. About 83,000 compounds went through this panel and 20% of them were active in at least one assay; those are over-represented in the sample as a whole.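 Method: cells in 96-well plates; compound added at one concentration; 48 h incubation; percent growth measured; values under 10 scored active.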 Unmarked numbers belong to inactive results. Calls of active or inactive are those of the source.

Take `N#CCCN1CCN(CCC#N)C1=S`: the growth in test [1] is 112%; in test [2] it was 108%; in test [3], 103%; in [4], 97.4%; in [5], 105%; in test [6], 105%.
As to `Cc1ccc(-c2c3c(N)c4c(nc3nc3c2c(C)nn3-c2ccccc2)CCCC4)cc1`, the growth in test [1] is 91.8%; in test [2], 106%; in test [7], 91.6%; in [4], 93.3%; in test [5], 91.6%; in [6] it was 92.3%.
Take `Cc1nc2cc(Nc3nc(Cl)nc(Nc4ccc(F)cc4)n3)ccc2n1Cc1ccccc1`: the growth was 80.5% in [1]; 88.4% in [2]; 88% in test [3]; -69.8% (active) in test [7]; 86.7% in test [4]; 33% in test [5]. Also, the growth in [6] was 109%.
As for `C=C(C)COC(=O)c1ccccc1C(=O)OCC1(C)CO1` (configuration not stated), the growth in [1] is 102%; in [2] it was 102%; in test [3], 108%; in test [4] it was 94.8%; in [5] it was 105%; in test [6] it was 106%.
Turning to `Cc1nc2cc(Nc3nc(Nc4ccc(F)cc4)nc(-c4cccs4)n3)ccc2n1Cc1ccccc1`, the growth in test [1] was 65%; in [2], 92.3%; in test [3], 39.6%; in [8], 22%; in test [7], 53.5%; in test [4] it was 43.1%. The results for the growth in test [5] and in test [6] were 37.5% and 56.8%, respectively.
`C=C(C)CCCC(C)CC#N` (configuration not stated): the growth in test [1] was 99.4%; in [2], 90.7%; in test [3], 107%; in test [8], 95.1%; in test [7], 90.3%; in test [4] it was 99.9%. For the same compound, the growth in [5] is 97.3%; in test [6], 106%.
Take `COc1cccc(-c2ccc3c(c2)C2CCN(Cc4ccccc4)C3C2)c1` (configuration not stated): the growth in test [1] was 99.2%; in test [2] it was 72.2%; in test [3], 93.5%; in test [8], 41%; in [7], 55.1%; in test [4] it was 71.2%. Besides, the growth in [5] is 77.4%; in test [6], 79.3%.
On to `Cc1nn(-c2ccccc2)c2nc3nc4c(c(N)c3c(-c3ccc(Cl)cc3)c12)CCC4`, for which the growth is 94.1% in test [1]; 101% in test [2]; 72.7% in test [3]; 80.4% in [8]; 102% in test [7]; 84.8% in [4]. Moreover, the growth in test [5] was 74%; in test [6], 67%.
With `COC(=O)c1c2c(c(C)[n+]([O-])c1C)C(=O)C=C(NCc1ccc(F)cc1)C2=O`, the growth in [9] was -6.43% (active); in test [2] it was -6.11% (active); in test [3], -0.65% (active); in [8], -41.1% (active); in test [7] it was -15.1% (active); in test [4] it was -22.7% (active). In test [5], the growth is 5.86% (active).
With `Cc1nc2cc(Nc3nc(N4CCOCC4)nc(N4CCN(C)CC4)n3)ccc2n1Cc1ccccc1`, the growth is 71.3% in test [1]; 95% in test [2]; 82.9% in test [8]; 92.6% in test [7]; 102% in [4]; 97.5% in test [5]. For the same compound, the growth in test [6] was 111%.
As to `Cn1c2c(cc(S(=O)(=O)c3ccccc3)c1=O)CCc1c-2cnn1-c1ccccc1Cl`, the growth is 117% in test [1]; 113% in test [2]; 106% in test [3]; 90.8% in [8]; -72.1% (active) in test [7]; 86.7% in test [4]. Moreover, the growth is 102% in test [5] and 113% in test [6].
Take `O=C(Nc1ccc(F)cc1)c1ccc(C(=O)Nc2ccc(F)cc2)cc1`: the growth in test [1] is 99.5%; in test [2], 98.2%; in [3], 105%; in test [8] it was 105%; in test [7] it was 111%; in test [4] it was 98.9%. The growth in test [5] is 98.8%; in test [6], 114%.
In the case of `COc1ccc(/C=C(\C#N)c2ccc(OC)cc2)cc1`, the growth is 82.7% in test [1]; 67.1% in test [2]; 50.9% in test [3]; 54.3% in [4]; 90.1% in test [5]; 78.7% in test [6].
Take `COc1nc2c(cc1S(=O)(=O)c1ccccc1)CCc1c-2cnn1-c1cccc(Cl)c1`: the growth in test [1] was 80.3%; in [2], 90.7%; in test [3] it was 80.6%; in test [7], 75.6%; in test [4], 66.2%; in test [5] it was 72.8%. For the same compound, in [6], the growth was 103%.
As for `CCC(=O)Nc1nnc(Cc2ccc(OC)c(OC)c2)s1`, the growth is 24.9% in test [9]; -67.2% (active) in test [2]; -43.7% (active) in test [3]; 32.6% in [8]; -55% (active) in test [4]; 9.21% (active) in [5]. Further, in [6], the growth was 28.2%.
Turning to `CCCCC1COc2cccc3c(SCC(=O)N(C)c4cccc5ccccc45)cc[n+]1c23` (configuration not stated), the growth is 110% in test [9]; 106% in [2]; 107% in test [3]; 83.5% in test [7]; 103% in test [4]; 98.3% in test [5].
In the case of `CC(C)(C)[Si](C)(C)OC1[C@@H](COC(=O)NC(=O)CCl)O[C@@H](n2cnc3c(N)ncnc32)[C@H]1O[Si](C)(C)C(C)(C)C` (some centres not stated), the growth in test [9] was 113%; in test [2], 81.9%; in test [3], 64.6%; in test [8] it was 12.7%; in test [4], 62.6%; in [5], 4.11% (active). For the same compound, the growth in test [6] was 27.5%.
Take `O=C(N/N=C/c1ccc(F)cc1)c1[nH]c2ccc(I)cc2c1-c1ccccc1`: the growth is 34% in [9]; 38% in test [2]; 1.78% (active) in test [3]; 22.5% in test [8]; 4.71% (active) in test [7]; 32.4% in test [4]. For the same compound, the results for the growth in [5] and in test [6] were 28.3% and -40.1% (active), respectively.
With `COc1cc(CNCCN2C(=O)c3ccc4c5c(ccc(c35)C2=O)C(=O)N(CCNCc2cc(OC)c(OC)c(OC)c2)C4=O)cc(OC)c1OC`, the growth in test [9] was -68.3% (active); in test [2] it was -78% (active); in [3], -81.7% (active); in [7], -60.3% (active); in [4], -76.5% (active); in test [5], -93.6% (active). Also, in test [6], the growth is -72% (active).
With `CC[Si](CC)(CC)OC1[C@@H](O[Si](CC)(CC)CC)[C@@H](CNC(=O)NC)O[C@H]1n1cnc2c(NC(=O)Nc3ccccc3)ncnc21` (some centres not stated), the growth in test [9] is 96.3%; in test [2], 95.9%; in test [3] it was 24.8%; in [8], 67.2%; in test [4], 68.5%; in [5] it was 89.6%. Moreover, the growth in test [6] was 99.1%.
As for `O=c1ccc2ccccc2o1`, the growth in test [9] is 115%; in test [2], 108%; in [3], 114%; in test [7] it was 94.3%; in test [4], 94%; in test [5] it was 105%. Also, the growth in [6] was 114%.
For the compound `O=C1c2cc(S(=O)(=O)O)ccc2C(=O)c2c1cccc2[N+](=O)[O-]`, the growth in [9] is 111%; in test [2] it was 117%; in test [3] it was 115%; in [8] it was 110%; in [7], 96.6%; in [4], 98.6%. The figures for the growth in test [5] and in test [6] were 101% and 108%, respectively.
As to `C[C@H]1C(=O)C23CCC1C[C@@]21O[C@@H]2C(C)(C)C=CC(=O)C23COC1=O`, the growth in test [9] is 105%; in [2], 101%; in [3], 101%; in [8], 114%; in test [7], 93.2%; in test [4], 83.9%. For the same compound, the figures for the growth in test [5] and in test [6] were 109% and 105%, respectively.
On to `Fc1ccccc1Nc1ccc2nnc(-c3ccncc3)n2n1`, for which the growth was 104% in test [9]; 106% in test [2]; 103% in test [3]; -74.5% (active) in [7]; 103% in test [4]; 101% in test [5]. For the same compound, the growth in test [6] is 106%.
For `CN1CCC(OC2c3ccccc3CCc3ccccc32)CC1`, the growth is 92.8% in [9]; 93.8% in test [2]; 106% in [3]; 96.7% in test [7]; 96.2% in [4]; 103% in test [5]. Also, the growth in [6] was 99.1%.
As for `COc1cc(OCc2cccc(-c3ccc(C(O)c4nccs4)cc3)c2C)cc(OC)c1C=O` (configuration not stated), the growth in [9] is 92.1%; in [2], 47.9%; in [3], 38.8%; in test [7], 47.3%; in test [4], 40.2%; in test [5] it was 48.2%.
Regarding `CC(=O)N(CC(O)CO)c1c(I)c(C(=O)NCCO)c(I)c(C(=O)NCC(O)CO)c1I` (configuration not stated), the growth in test [9] was 93%; in [2] it was 99.2%; in test [3], 111%; in [7], 97.8%; in test [4] it was 100%; in test [5], 91%. In addition, the growth in test [6] was 105%.
`COc1ccc(C2CC(c3cc(OC)c(OC)c(OC)c3)=NN2c2ccc(S(N)(=O)=O)cc2)cc1` (configuration not stated): the growth is 67.6% in [9]; 67.3% in test [2]; 58.8% in [3]; 27.8% in test [8]; 66.9% in test [7]; 44.5% in test [4]. Besides, the growth in test [5] was 66.6%; in test [6], 75.6%.
Take `CCCOC(=O)c1ccc2c(c1)[N+](=O)C(C(=O)c1ccccc1)=C(C(F)(F)F)[N+]2=O`: the growth in [9] was -91.7% (active); in [2], -96.5% (active); in test [3], -69.9% (active); in [7], -92.6% (active); in test [4], -88.1% (active); in test [5], -81.2% (active). For the same compound, the growth in [6] is -92.3% (active).
